The structures appear in SMILES notation. The whole screen tested about 47,000 compounds, of which about 2,500 (5.3%) were called active. Only a selection was taken, and actives are over-represented in it overall. A number with no mark means an inactive call. No stated cut-off is given here; in the data, active means inhibition above about 30%; inactive means the rest.

For this test, the target named is Ubiquitin carboxyl-terminal hydrolase 30 (Homo sapiens) (UniProt Q70CQ3). Nature of the test: inhibitors of human USP30 deubiquitinase (AID 1645860). To be noted: purified USP30, Ub-rhodamine cleavage fluorescence; at 25 µM; active compounds read high.
Ubiquitin carboxyl-terminal hydrolase 30 (Homo sapiens), sequence (Q70CQ3 whole entry, looked up): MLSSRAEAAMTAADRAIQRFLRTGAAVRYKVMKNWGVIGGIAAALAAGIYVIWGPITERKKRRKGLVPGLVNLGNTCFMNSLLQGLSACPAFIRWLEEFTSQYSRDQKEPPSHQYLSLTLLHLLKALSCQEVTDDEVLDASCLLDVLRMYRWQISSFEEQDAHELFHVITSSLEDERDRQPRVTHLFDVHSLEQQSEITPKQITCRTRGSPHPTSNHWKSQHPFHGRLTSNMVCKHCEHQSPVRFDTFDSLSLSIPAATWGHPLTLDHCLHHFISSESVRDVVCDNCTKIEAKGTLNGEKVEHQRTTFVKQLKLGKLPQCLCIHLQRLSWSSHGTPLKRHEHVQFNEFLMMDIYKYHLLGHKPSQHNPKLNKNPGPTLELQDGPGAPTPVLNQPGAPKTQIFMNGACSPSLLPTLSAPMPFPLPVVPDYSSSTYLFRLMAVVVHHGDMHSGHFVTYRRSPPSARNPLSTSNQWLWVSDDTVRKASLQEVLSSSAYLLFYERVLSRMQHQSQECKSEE
As usually defined, the inhibition is the relative decrease from the control value, in per cent. In the case of `COc1ccc(CCC(=O)Nc2ccc3nc(N4CCOCC4)cc(C)c3c2)cc1`, the inhibition was -2.1%. For `C[C@]12C(=O)N(C3CC3)CC(=O)N1CC(c1ccccc1Cl)c1c2[nH]c2ccccc12` (some centres not stated) the value was 21.3%; for `Cc1ccc(NC(=O)Cc2nc(-c3ccccc3)n[nH]2)cc1`, 44.3% (active). Regarding `O=c1c2cnc(N3CCCC3)nc2ccn1-c1ccccc1`, the inhibition is 31% (active). On to `Cn1c(=O)c2c(ncn2CC(=O)OCc2cccc([N+](=O)[O-])c2)n(C)c1=O`, for which the inhibition was 13.8%. Next, `COc1cccc(C(=O)N[C@@H]2C[C@@H](Oc3ccccc3)[C@H](O)[C@H]2O)c1`: 26.7%. Regarding `O=C(NCc1ccncc1)C1CC(=O)N(c2cccc(C(F)(F)F)c2)C1` (configuration not stated), the inhibition was 0.292%. For `COc1ccc(-n2c(SCC(=O)OC(C)C)nnc2-c2ccccn2)cc1` the value was 16.8%. As to `CCN1C(=O)c2c(C(=O)NC3CC3)ncn2CC1(C)C(=O)NC1CCCC1` (configuration not stated), the inhibition is 9.61%. As for `Cc1c(-c2noc(-c3cccc(N(C)C)c3)n2)nnn1Cc1cccc(F)c1`, the inhibition was -2.61%. Next, `Cc1ccc(CS(=O)(=O)N2CCC(C(=O)N3CCC(C)CC3)CC2)cc1`: 9.43%; `CC1CCCN(C(=O)c2cc(S(=O)(=O)N3CCCCC3)ccc2Cl)C1` (configuration not stated): 8.5%; `CCn1c(SCC(=O)Nc2ccc3c(c2)OCCO3)nnc1C(C)C`: 9.74%. Consider `Cc1ccc(Cn2cc(-c3noc(-c4ccccn4)n3)nn2)cc1`, for which the inhibition was 15%. For `Cc1cc(C2CN(C(=O)c3cn4c(C)cccc4n3)CCO2)nc(C)n1` (configuration not stated) the value was 2.35%. For `CSc1cccc(NC(=O)CCc2ccc3nc[nH]c3c2)c1` the value was -0.451%; for `Cc1c(Cl)cccc1NC(=O)CCn1cnc2ccccc2c1=O`, 74% (active); for `CCN1CCN(C(=O)c2cnn(-c3cc(-c4nc(C5CC5)no4)ccn3)c2C)CC1`, 1.81%. For `O=c1ccc(-c2nc(-c3cnccn3)no2)cn1Cc1cccc(Br)c1` the value was -4.12%; for `CCN(CC)c1ccc(C2C3=C(CC(C)(C)CC3=O)Nc3ccccc3N2C(=O)Cc2ccccc2)cc1` (configuration not stated), -64.2%; for `Cc1ccc(S(=O)(=O)CC(=O)Nc2sc(C)c(C)c2C(N)=O)cc1`, -97.7%. For the molecule `COc1ccccc1CCNC(=O)c1cccc(N2C(=O)C(C)(C)CS2(=O)=O)c1`, the inhibition is -7.58%.

Consider `Oc1cccc2nc3c(O)cccc3nc12`, for which the inhibition was 55.9% (active). Next, `CN1CCN(C(=O)C2=NOC3(CCCNC3)C2)C(c2ccccc2)C1` (configuration not stated): -3.49%; `Cc1cc(NC(=O)COC(=O)c2cccc(C)c2O)ccc1Br`: 6.49%; `CNc1cc(C)nc(C2CN(C(=O)c3ccnn3C(C)C)CCO2)c1` (configuration not stated): 15.8%. For `CCc1nc(-c2ccc(-n3cc(C(=O)NCc4nc5ccc(C)cc5[nH]4)c(C)n3)cc2)no1` the value was 8.95%; for `CSc1nc2c(c(Nc3ccc(C(C)=O)cc3)n1)CCC2`, 80.5% (active). Next, `CC(NC(=O)c1ccc(S(=O)(=O)Nc2ccccc2)cc1)c1ccc(S(N)(=O)=O)cc1` (configuration not stated): 11.3%; `COc1cccc(CNC(=O)c2ccc(-c3cncnc3)nc2)c1`: 17.3%; `CC(=O)c1cccc(NC(=O)c2cccc(-c3nc(-c4ccccc4)no3)c2)c1`: -9.31%. In the case of `O=C(NCCc1ccccc1)c1ccc2c(=O)nc3c(-c4ccccc4F)n[nH]n3c2c1`, the inhibition was -10.3%. Next, `COc1cc(Cl)c(NC(=O)c2cc(-c3ccccn3)n[nH]2)c(OC)c1`: 31.5% (active).

Take `Cc1cccnc1NC(=O)C1c2ccccc2C(=O)N(C)C1c1cccs1` (configuration not stated): the inhibition was 7.71%.

Turning to `Cc1nn(-c2cccc(F)c2)c2c1C(C(=O)c1cc3ccccc3o1)CC(=O)N2` (configuration not stated), the inhibition is 2.53%. For `CC(C)c1noc(-c2ccc(OCC(=O)Nc3ccccc3Br)cc2)n1` the value was 30.7% (active). For `COc1ccc(C(=O)NCC(=O)Nc2nc3ccccc3[nH]2)c(C)c1` the value was 9.21%; for `Cc1sc(NC(=O)c2ccc(S(=O)(=O)N(C)CC3CCCO3)cc2)c(C(N)=O)c1C` (configuration not stated), -70.8%; for `COC[C@H]1C[C@@H]2CN(S(=O)(=O)c3ccc(F)cc3)C(C)[C@H]1N2C` (some centres not stated), -8.47%. Consider `Cc1ccnc(Nc2nc(-c3ccccc3)c3cc(Cl)ccc3n2)n1`, for which the inhibition was 82.8% (active). For `CCc1noc(-c2c(C)cc(C)n2CC(=O)NCc2cccc(F)c2)n1` the value was 19.8%; for `Cc1ccc(C)c(N2C(=O)CN(S(C)(=O)=O)CC2(C)C(=O)NCc2ccccc2)c1` (configuration not stated), -0.764%; for `Cn1nnc2c1CCN(C(=O)C1CCC1)C2COCc1ccccc1` (configuration not stated), -10.7%. For `Cc1nnn(C23CC4CC(CC(C(=O)NC5CCCC5)(C4)C2)C3)n1` the value was 21.2%; for `NC(=Nc1cccnc1)c1ccc2ccccc2n1`, 4.02%; for `C=C1CCC2[C@](C)(CCC[C@]2(C)C(=O)OC)[C@H]1CCc1ccoc1C[N+](C)(C)Cc1ccccc1` (some centres not stated), 72.7% (active).

As to `CCCCS(=O)(=O)N1C[C@H]2CC[C@@]3(N=C(C)N(CC4CC4)C3=O)[C@H]2C1`, the inhibition is 12.5%.

Regarding `COC(=O)COc1cccc2c(=O)n(CC(=O)N3CCc4ccccc43)ccc12`, the inhibition is 37% (active). Next, `COc1ccc2c(Sc3ccccc3)c(C(=O)NCc3ccc4c(c3)OCO4)[nH]c2c1`: 7.37%; `N#Cc1ccc(-c2cccc(C(F)(F)F)c2)n(Cc2c(F)cccc2Cl)c1=O`: 17.6%; `COCC(=O)N1CCCCCC1C1CCN(c2nn3cc(C)nc3s2)CC1` (configuration not stated): 16.4%. For `COc1ccc(C2=Nc3ncnn3C2=NCc2ccc(F)cc2)cc1OC` the value was 0.0164%; for `COc1ccc(C)cc1NC(=O)Cn1c(=O)nc(N(C)c2ccccc2)c2ccccc21`, 0.767%. Turning to `Cc1ccc(Cn2cc(-c3noc(-c4ccc[nH]4)n3)nn2)cc1`, the inhibition is 65% (active). `Cc1ccc(-n2c(SCC(=O)N3CCOCC3)nnc2-c2cc3ccccc3o2)cc1`: the inhibition was -10.7%. For `Cc1c(C)n2c(SCC(=O)N(C)c3ccccc3)nnc2[nH]c1=O` the value was 6.75%. For `CCOc1ccccc1-c1nc(-c2nnn(Cc3ccccc3)c2C)no1` the value was 51.6% (active). For `O=C(Nc1cccc(-c2cccc(F)c2)c1)C1CCN(Cc2cccc3c2OCO3)CC1` the value was 36.9% (active). For `CCn1nnc2c1C(COC)CN(C(=O)CC1=CCCCC1)C2` (configuration not stated), the inhibition is -64.1%. With `CC(C)(C)c1ccc(Oc2ccc(NC(=O)c3ccc4c(c3)CCO4)cn2)cc1`, the inhibition was 34.9% (active).

Regarding `COc1ccc(OCC(=O)Nc2noc(-c3ccccc3)n2)cc1`, the inhibition is 24.4%. Next, `COC(=O)c1ccc(NC(=O)CSc2nnc(C(C)Oc3ccccc3)n2C)cc1` (configuration not stated): 25.4%.

`COc1ccc(CCNC(=O)c2ccc3ccccc3c2)cc1OC`: the inhibition is -12.8%.

`O=C(COC(=O)c1ccc(F)cc1)NC1CCCc2ccccc21` (configuration not stated): the inhibition was -8.55%. Next, `O=C(CN1C(=O)C2CCCC2=Nc2ccccc21)Nc1ccc(F)cc1F` (configuration not stated): 32.2% (active). For `CCc1nnc(NC(=O)C2CCN(C(=O)c3ccc(F)cc3)CC2)s1` the value was -0.015%; for `CC(=O)c1cccc(Nc2c(C(=O)N3CCCC3)cnc3nc(C)ccc23)c1`, -35.8%; for `CC(C)[C@H](NC(=O)N1CCn2c1nc1ccccc12)C(=O)NCCc1ccccc1`, -9.82%. As for `Cc1ccc(N(C)C(=O)CCn2cnc3ccccc3c2=O)cc1`, the inhibition was -5.01%. Next, `O=C(C1CCCCC1)N1CCCC(c2ccnc3ncnn23)C1` (configuration not stated): 21.7%; `CCOC(=O)N1CCC(NC(=O)CCc2ccccc2)CC1`: 11.3%. Next, `Cc1cc(C)nc(N(C(=O)C2CC2)c2ccc(OC(F)(F)F)cc2)n1`: -22.9%; `C[C@]12C(=O)N(c3cccc(C(=O)NCCN4CCOCC4)c3)C(=O)N1CCc1c2[nH]c2ccccc12`: 12.9%.

With `Cc1nc2cccnc2nc1C`, the inhibition is -39.7%. In the case of `CCN(C(=O)c1nc(-c2cccc(F)c2)n2c1CCCCC2)c1ccccc1`, the inhibition was -10.9%. For `Cc1ccc2c(c1)C(c1ccc(F)cc1)N(C(=O)CC1CCCCC1)CC(=O)N2` (configuration not stated), the inhibition is 26.9%. Next, `Cc1cncc(C(=O)N[C@@H]2CC[C@H]3Oc4ccccc4N[C@H]3[C@@H]2O)c1`: 6.67%; `COc1cccc(Nc2nc(N3CCCCC3)nc3c2cnn3C)c1`: -24.2%; `CC(CCc1ccccc1)NC(=O)/C=C/c1cccc([N+](=O)[O-])c1` (configuration not stated): 34.1% (active). Next, `CSCc1cc(N2CCOCC2)nc(-c2ccccn2)n1`: 23.5%.

With `CCc1nnc(-c2csc(S(=O)(=O)NC3CCCCCC3)c2)o1`, the inhibition was 16.4%. Next, `Cc1cc(F)ccc1NC(=O)Cc1n[nH]c(Cc2ccccc2)n1`: -13.4%; `CC(C)C(=O)Nc1nc2ccc(CCC(=O)Nc3ccc(F)cc3)cc2s1`: 26.5%; `Cn1ncc2c1CCCN(C(=O)Cc1ccccc1F)C2`: 10.7%. As to `O=C(Nc1cccc(S(=O)(=O)N2CCCCCC2)c1)c1ccc(N2CCOCC2)c([N+](=O)[O-])c1`, the inhibition is 47.3% (active). Consider `COc1ccc(NS(=O)(=O)c2cc(NC(=O)CC(=O)c3ccc([N+](=O)[O-])cc3)ccc2C)cc1`, for which the inhibition was 29.7%.

Regarding `CC(=O)CCCSc1ncnc2c1sc1nc(N3CCOCC3)c3c(c12)CC(C)(C)OC3`, the inhibition was 36.7% (active). For `C/C(=C(\NC(=O)c1ccccc1)C(=O)NCc1ccccc1)c1ccc(C)cc1` the value was -4.27%. Next, `CCOc1nc(-c2ccc(Cl)cc2Cl)nc2ccccc12`: 13.4%. Next, `CCOc1ccccc1N1CCN(C(=O)c2snc(-c3ccncc3)c2N)CC1`: 1.69%; `Cc1cc(C)c(S(=O)(=O)Nc2ccc(Cn3cncn3)cc2)cc1C`: -29.3%. For `Cc1cc(NC2CCCCC2)n2ncc(-c3ccccc3Cl)c2n1`, the inhibition was -16.5%.

The record behind these values is PubChem BioAssay AID1645860 (Buhrlage Lab, Dana-Farber Cancer Institute and Novartis …, 2021).
